PubChem BioAssay
Active and inactive are the calls of the source.

What was measured:
Albumin (Bos taurus) = Albumin (Bos taurus) (UniProt P02769); experiment: compounds binding labelled BSA control protein – biochemical, small-molecule microarray, Alexa647 label, 635/667 nm fluorescence, artefact control for SMM control protein annotation, profiling panel (AID 1118); conditions: BSA-A647 binding, fluorescence 635 nm, higher = more signal;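 note: score merges 667 nm emission intensity and signal-to-noise per printed compound spot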
Sequence of Albumin (Bos taurus) (P02769 whole entry, looked up): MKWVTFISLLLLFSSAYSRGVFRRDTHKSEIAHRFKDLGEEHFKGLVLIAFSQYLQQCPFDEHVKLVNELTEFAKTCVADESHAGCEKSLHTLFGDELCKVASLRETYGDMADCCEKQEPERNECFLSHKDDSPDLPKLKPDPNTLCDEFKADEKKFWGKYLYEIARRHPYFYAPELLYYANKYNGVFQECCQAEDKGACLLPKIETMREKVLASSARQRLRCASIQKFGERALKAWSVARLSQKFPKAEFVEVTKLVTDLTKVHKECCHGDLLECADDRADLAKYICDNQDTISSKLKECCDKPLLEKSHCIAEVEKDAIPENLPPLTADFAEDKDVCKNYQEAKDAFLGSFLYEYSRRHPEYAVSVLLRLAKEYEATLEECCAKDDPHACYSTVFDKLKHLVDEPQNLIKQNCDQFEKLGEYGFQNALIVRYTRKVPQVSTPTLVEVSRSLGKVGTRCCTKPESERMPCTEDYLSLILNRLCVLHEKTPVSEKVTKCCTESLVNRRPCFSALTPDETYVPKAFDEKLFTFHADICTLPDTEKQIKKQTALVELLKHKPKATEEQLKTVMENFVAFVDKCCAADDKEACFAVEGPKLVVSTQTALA

[1] = probe aXIP binding to arrayed compounds – biochemical, NeuroSMM set, 635/667 nm fluorescence, primary screen (AID 1119); conditions: small-molecule microarray, higher = more signal, called active from +8 up or from −8 down;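 note: probe is the protein aXip251-270 applied at 1 µg/mL to compound-printed slides; binding of probe to printed compounds measured as 667 nm fluorescence plus signal to noise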
[2] = probe aNOTCH3 binding on compound microarray – biochemical, small-molecule microarray, 635/667 nm fluorescence, primary screen (AID 1120); conditions: higher = more signal;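 note: probe is a biotin-tagged antibody raised against NOTCH3 rather than NOTCH3 protein; score merges spot fluorescence near 667 nm with spot signal to noise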
[3] = probe aNOTCH2 binding on compound microarray – biochemical, small-molecule microarray, 635/667 nm fluorescence, primary screen (AID 1121); conditions: higher = more signal;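 note: score merges feature fluorescence read at 667 nm with its signal to noise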
[4] = molecular target: Carbonic anhydrase 2 (Homo sapiens) (UniProt P00918); experiment: compounds binding carbonic anhydrase 2 – biochemical, small-molecule microarray, Alexa647-labelled CAII, profiling panel (AID 1122); conditions: CAII-A647 binding fluorescence, higher = more signal
[5] = COS7 lysate on small-molecule microarray, probe aHis, 635 nm (AID 1123); conditions: COS7 cell lysate, fluorescence, higher = more signal;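 note: z-score combines 667nm fluorescence intensity with signal-to-noise per printed compound spot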
[6] = probe aLAP1 signal on lysate-treated microarray – cell lysate, small-molecule microarray, COS7 lysate, primary screen (AID 1124); conditions: probe aLAP1, fluorescence, higher = more signal;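 note: lysate comes from COS7 cells expressing LAP1 and is applied at 0.3 µg/mL; score merges spot fluorescence near 667 nm with signal-to-noise over triplicate slides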
Sam68 (KHDRBS1) = experiment: compounds binding KHDRBS1 protein – biochemical, small-molecule microarray, 635 nm fluorescence, primary screen (AID 1125); conditions: higher = more signal;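 note: score merges 667 nm channel intensity with signal to noise over triplicate slides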
[7] = test system: Chordin-like protein 2 (CHRDL2); experiment: compounds binding chordin-like 2 – biochemical, small-molecule microarray, 635 nm fluorescence, primary screen (AID 1126); conditions: fluorescence 635 nm, higher = more signal;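 note: printed compound slides probed with Chrdl2 protein at 4 µg/mL for 1 h at 4 C; score merges 667 nm emission intensity with signal to noise over three replicate slides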
[8] = molecular target: Concanavalin-A (Canavalia ensiformis) (UniProt P02866); experiment: compounds binding concanavalin A lectin – biochemical, small-molecule microarray, Alexa647 label, 635 nm, artefact control for SMM control protein annotation, primary screen (AID 1127); conditions: ConA-A647 binding fluorescence, higher = more signal;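 note: z combines 667 nm emission intensity with signal-to-noise across three replicate slides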
Sequence of Concanavalin-A (Canavalia ensiformis) (P02866 whole entry, looked up): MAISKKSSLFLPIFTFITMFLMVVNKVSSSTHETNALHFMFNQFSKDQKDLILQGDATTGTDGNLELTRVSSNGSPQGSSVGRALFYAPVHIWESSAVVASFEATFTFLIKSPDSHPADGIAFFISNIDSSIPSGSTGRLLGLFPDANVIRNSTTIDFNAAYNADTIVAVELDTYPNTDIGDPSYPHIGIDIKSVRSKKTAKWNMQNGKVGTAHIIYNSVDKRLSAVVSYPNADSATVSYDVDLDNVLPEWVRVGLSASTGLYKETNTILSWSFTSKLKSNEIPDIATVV

Row | Structure (SMILES) | composite z-score (Albumin (Bos taurus)) | composite Z-score [1] | composite z-score [2] | composite z-score [3] | composite z-score [4] | composite z-score [5] | composite z-score [6] | composite z-score (Sam68 (KHDRBS1)) | composite z-score [7] | composite z-score [8]
1 | COc1ccc(-c2ccc3c(n2)CCCN3CC(O)CN2CCCc3nc(C)c(C)cc32)cc1 (stereo not given) | 0.683 | 2.43 (inactive) | 0.713 | -0.0017 | 0.741 | 0.975 | 0.677 | 1.2 | 1.18 | 1.09
2 | O=C1C[C@@H](O)[C@@H](O)[C@@H]2[C@@H]3C(=O)N(Cc4ccc5c(c4)OCO5)C(=O)[C@@H]3CC[C@@H]12 | 0.295 | 0.856 (inactive) | -0.0146 | -0.0938 | 0.229 | 0.0971 | -0.0553 | 0.507 | 0.558 | 0.492
3 | COCCCNC(=O)[C@@]1(CCS(=O)(=O)c2ccccc2)N=C(c2ccc(OCCCO)cc2)O[C@H]1c1ccccc1 | 0.533 | 0.164 (inactive) | 0.303 | 0.529 | 0.577 | 3 | 1.01 | 1.31 | -0.0021 | 0.261
4 | CCOC(=O)C1=CC[C@H]2C(=O)N(CC)C(=O)[C@@H]12 | 0.343 | 0.806 (inactive) | 0.0242 | -0.0866 | 0.522 | 1.01 | 0.111 | 1.09 | 0.363 | 0.65
5 | O=C1NC(=O)C2C1C=CC(C(O)Cc1ccccc1)N2Nc1ccccn1 (stereo not given) | 0.461 | -0.0126 (inactive) | -0.0311 | -0.0079 | 0.865 | 1.87 | 0.12 | 0.322 | 0.313 | 0.77
6 | CC(C)=C1C(=O)C(c2ccccc2)=C2CN3C(=O)N(CCc4ccccc4)C(=O)[C@]3(Cc3ccc(F)cc3)[C@H]21 | 0.697 | 1.87 (inactive) | 0.186 | 0.148 | 0.306 | 1.04 | 0.34 | 0.639 | -2.22 | -1.05
7 | COC(=O)[C@H](C)NC(=O)CCC1CC(OC(=O)NCc2cccc3ccccc23)CC2(CCCC(COC(=O)NCCc3ccc(Cl)cc3)O2)O1 (stereo not given in full) | 0.147 | 0.108 (inactive) | -0.176 | -0.0868 | 0.535 | 0.631 | -0.422 | 1.23 | -0.0578 | 0.946
8 | O=C1[C@H]2[C@H]3[C@H](O)[C@H](O)CC(=NOCc4ccccc4)[C@H]3CC[C@H]2C(=O)N1c1ccc(F)cc1F | 0.155 | -0.801 (inactive) | -0.308 | -0.265 | 0.784 | -0.137 | -0.713 | -0.626 | 0.0499 | -0.111
9 | COC(=O)[C@@H]1CC[C@H](C)[C@@H](c2ccc(C)cc2)N1C(=O)c1ccc(C=NOC(C)CN2CCCCc3nc(C)c(C)cc32)cc1 (stereo not given in full) | 0.594 | -0.317 (inactive) | 0.0916 | -0.0707 | -0.0862 | 0.125 | 0.388 | 0.0689 | 0.62 | 0.951
10 | CCCCC(=C=CC[C@H](O)c1ccccc1OCCO)C[C@H](O)COCc1ccccc1 | 0.355 | 2.26 (inactive) | -0.0362 | -0.147 | 0.669 | 0.0513 | 1.27 | -0.0664 | -0.632 | 0.874
11 | C[C@@H]1C=CCC(=O)OC[C@H](C)C(=O)OC[C@H]2O[C@H]1C=C[C@H]2O | 0.411 | -0.18 (inactive) | 0.2 | -0.0795 | 0.116 | 0.544 | 0.0137 | 0.0768 | 0.458 | 0.227
12 | Cc1cc2c(c(=O)o1)[C@H](O)[C@H]1O[C@H]1C2=O | -1.02 | -0.18 (inactive) | 0.255 | -0.0076 | 0.0024 | -0.682 | -0.106 | -0.333 | 0.26 | -0.0383
13 | CC(=O)OC[C@H]1O[C@H](C#CCCCc2ccccc2)C=C[C@@H]1OC(C)=O | 0.495 | 0.0117 (inactive) | -0.0647 | -0.0772 | -0.155 | 0.622 | 0.46 | 0.459 | 0.192 | -0.077
14 | CCOC(=O)[C@H](CC(C)C)NC(=O)CCC1CC(OC(=O)NCc2cccc3ccccc23)CC2(CCCC(COC(=O)NCCN3CCOCC3)O2)O1 (stereo not given in full) | 0.363 | 0.0928 (inactive) | -0.0014 | -0.19 | 0.306 | 0.934 | 0.324 | 1.3 | 0.915 | 0.793
15 | C=C(/C(=C/C[C@H](OC(=O)c1ccncc1)c1ccc(OCCO)cc1)c1cnc2ccccc2c1)C(C)C | 0.139 | 0.184 (inactive) | 0.173 | -0.118 | 0.946 | 0.118 | 0.62 | 1.32 | 1.14 | 1.16
16 | COCCNC(=O)OCC1CCCC2(CC(OC(=O)NCCc3ccc(F)cc3)CC(CCC(=O)N[C@@H](C)C(=O)OC)O2)O1 (stereo not given in full) | 0.456 | -0.126 (inactive) | 0.0228 | -0.144 | 0.245 | 0.292 | -0.0037 | 1.3 | 0.581 | 0.769
17 | CC(C)=CCCC(C)=CCON=C1C[C@@H](O)[C@@H](O)[C@@H]2[C@@H]3C(=O)N(C[C@@H]4CCCO4)C(=O)[C@@H]3CC[C@@H]12 | -0.506 | 2.86 (inactive) | -0.0328 | -0.0907 | 0.452 | 0.877 | -0.108 | 1.3 | 1.39 | 0.296
18 | CCOC(=O)NN=C1C[C@@H](O)[C@@H](O)[C@@H]2[C@@H]3C(=O)N(C4CCCCC4)C(=O)[C@@H]3CC[C@@H]12 | 0.272 | -0.288 (inactive) | -0.0598 | -0.0534 | 0.0286 | -0.636 | 1.25 | 0.39 | 0.645 | 0.616
19 | COCCOC(=O)N1C(=O)[C@@]2(c3cc(C#Cc4ccc(OC)cc4)ccc31)[C@H](c1ccc(O)cc1)N1[C@H](c3ccccc3)[C@H](c3ccccc3)OC(=O)[C@H]1[C@@H]2C(N)=O | 0.595 | 0.0583 (inactive) | 0.357 | -0.108 | 0.48 | 1.52 | 0.364 | 1.29 | 0.356 | 1.12
20 | COC(=O)C1=C(C)[C@@H](O)[C@@H](C)[C@H](c2c(OC)c(OC)c(C)c(OC)c2OC)O1 | 0.529 | -0.461 (inactive) | -0.0615 | -0.14 | 0.298 | 0.206 | -0.064 | -0.441 | 0.336 | 0.484
21 | CO[C@@H]1COC(=O)CC=C[C@@H](C)[C@@H]2C=C[C@@H](O)[C@@H](COC(=O)CC=C[C@H]1C)O2 | -0.805 | 0.142 (inactive) | 0.0864 | -0.16 | -0.235 | -0.635 | 0.156 | 0.228 | 1.38 | -0.363
22 | CC(CCN1CCCCc2nc(C)c(C)cc21)=NOC(C)CN1CCCCc2nc(C)c(C)cc21 (stereo not given) | 0.845 | 0.833 (inactive) | 0.284 | -0.0131 | 0.503 | 1.12 | 0.858 | 1.3 | 1.25 | 0.898
23 | CO[C@@H]1COC(=O)[C@@H]2CCCN2C(=O)[C@@H](C)COC(=O)[C@H](COCc2ccccc2)NC(=O)CC=C[C@H]1C | 0.0307 | -0.413 (inactive) | -0.059 | -0.147 | 0.12 | 1.35 | -0.0015 | 0.813 | 0.611 | 0.379
24 | CCN1C(=O)[C@H]2[C@H]3[C@H](O)[C@H](O)CC(=NOC(C)CN4CCCCc5nc(C)c(C)cc54)[C@@H]3CC[C@H]2C1=O (stereo not given in full) | -0.428 | -0.467 (inactive) | -0.0511 | -0.0539 | -0.144 | -0.144 | 0.0096 | 0.238 | 1.22 | -0.0891
25 | O=C1C[C@]2(c3ccc([N+](=O)[O-])cc3)C(=O)N(CCN3CCOCC3)c3cc(CO)ccc3[C@H]2N1CC12CC3CC(CC(C3)C1)C2 | 0.89 | 0.83 (inactive) | -0.185 | -0.174 | 0.185 | 0.253 | 0.713 | -0.631 | -1.03 | -0.163
26 | CCOC(=O)[C@H](CC(C)C)NC(=O)CCC1CC(OC(=O)NCc2cccc3ccccc23)CC2(CCCC(COC(=O)NCCc3ccccc3OC)O2)O1 (stereo not given in full) | 0.752 | 0.0898 (inactive) | -0.155 | -0.0708 | 0.211 | 0.398 | 0.251 | 1.3 | 0.566 | 1.11
27 | CC(C)CON=C1[C@H]2CCn3c(=O)n(-c4ccccc4)c(=O)n3[C@H]2[C@H](O)[C@@H]2O[C@H]12 | 0.348 | 0.131 (inactive) | -0.0193 | 0.0145 | -0.0152 | -0.497 | -0.544 | -0.589 | 0.762 | 0.0834
